Reference: the OligoGym collection

Target: FH
Assay: pooled miR-30 sensor sort-seq; sequence = guide strand
Details: shRNA

Row | Sequence | sensor-assay potency score (higher = more potent)
1 | TTGCATTAGCAATCTTTGGATC | -0.818
2 | TTTATTAACATGATCGTTGGGA | 0.847
3 | TCATATTTGTCTGAGTTCCTGA | 0.043

Target: FIGF
Assay: as above
Details: shRNA

Row | Sequence | sensor-assay potency score (higher = more potent)
4 | TAATCAGTCATATGACACCTGC | -0.697
5 | TCATCTATAACTTTTAGTGTTT | -1.04
6 | TTCATCTATAACTTTTAGTGTT | -0.356
7 | ATCTTCGTCAAACATCATGTGT | -0.944
8 | TTTGTTGCTATCCCATAGCATG | -1.38
9 | TAATTGAGTATGGATGGCGGGG | -0.582
10 | TTACAGACACACTCGCAACGAT | -0.443
11 | TTACATTTGTTGCTATCCCATA | -0.837
12 | TAGCATGTCAATAGGACAGAGT | -0.483
13 | TGTTTTACAGACACACTCGCAA | 0.505
14 | TAGAAGACATCCATCAATGAAC | -1.15
15 | TTGGTCTGGATTCACTGTGGTG | -0.724
16 | TGATCTGCTGTTCAGATCGTTC | -1.69
17 | TTCTTTGCCATTCTTCATCTAT | -0.386
18 | TACAGACACACTCGCAACGATC | -1.17
19 | TGCAACAGCCACCACATCGGAA | -0.975
20 | TTGCACTCAAAGCAACTGCAGT | -1.07
21 | TTTTTTTTTAACACCTGGGAAA | -1.2
22 | TTCTTCATCTATAACTTTTAGT | -0.323
23 | TTCTGCATAAAAAAGAATCAGA | -0.887
24 | TTGGCAAGCACTTACAACCTGT | -0.889
25 | AAACTTTTGAGCCTCAGCCTGC | -0.913
26 | TAGAAAGTTGCCGCAAACCTAG | -0.566
27 | TAGTGTTTCAATGTCATAGAAA | -1.28

Target: FILIP1L
Assay: as above
Details: shRNA

Row | Sequence | sensor-assay potency score (higher = more potent)
28 | TTGCTGTTCATCCACCACCATC | -1.76
29 | TTCTTGATCAATTAGCTTCTTT | 0.000192
30 | TTTTCTGCTAACTTGTACTTAG | -0.314
31 | TTACTCTGTAACGTCTCCCTTT | -0.579
32 | TTGAGTTCGGTTATCCTGCAGT | -0.337
33 | TAATTTGTGATTGTCGAGGAAG | -0.722
34 | TTAGAGAACCACAAGACTCTGG | 0.224
35 | TTTTTCTTTTATATCTTGCAGC | -0.415
36 | TTGTCTACTGCTTCTGTCTGAA | 0.143
37 | TATAGTTCATGCACAAACCTTC | -0.0966
38 | TTTTTCAACATATTAACTCTTG | -0.558
39 | TTTTTCCACAACTTTGTCCAAC | -1.3
